CYP2C19 inh: human CYP2C19 inhibition | P33261 | 96,000 compounds, 21% hits | AID 778 | CYP2C19 Supersomes, luciferin-H EGE luminescence, 30 min | inhibition, % at 5 µM;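 active means CYP2C19 inhibition above a set limit at 5 µM in the primary screen, cut at about 50% in these data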
CYP2C19 activ: increases human CYP2C19 enzyme activity | activation factor at 5 µM | recombinant CYP2C19, luciferin-H EGE luminescence; hits give high values; 0 = fully inhibited enzyme, 1 = untreated enzyme | 96,000 tested, under 10 active | P33261;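 active means activation factor of at least 2 at 5 µM in the primary screen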
Measles CPE: protection of cells from measles virus | 140,000 compounds, 1.5% hits | protection (pct of control), % at 4 µM | AID 841 | Measles virus-infected cells, CPE protection, absorbance; in the data active means protection mostly above about 24%, no sharp cut-off; inactive means mostly below about 26%
CYP2C9 activ: CYP2C9 (human) activation; P11712; recombinant CYP2C9, luciferin-H conversion, luminescence; hits give high values; factor 1 = untreated enzyme, 0 = blocked; activation factor at 5 µM; 96,000 compounds, 1.4% hits;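 active means activation factor of 2 or more for CYP2C9 at a 5 µM dose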
Target sequence (P11712 whole entry, looked up): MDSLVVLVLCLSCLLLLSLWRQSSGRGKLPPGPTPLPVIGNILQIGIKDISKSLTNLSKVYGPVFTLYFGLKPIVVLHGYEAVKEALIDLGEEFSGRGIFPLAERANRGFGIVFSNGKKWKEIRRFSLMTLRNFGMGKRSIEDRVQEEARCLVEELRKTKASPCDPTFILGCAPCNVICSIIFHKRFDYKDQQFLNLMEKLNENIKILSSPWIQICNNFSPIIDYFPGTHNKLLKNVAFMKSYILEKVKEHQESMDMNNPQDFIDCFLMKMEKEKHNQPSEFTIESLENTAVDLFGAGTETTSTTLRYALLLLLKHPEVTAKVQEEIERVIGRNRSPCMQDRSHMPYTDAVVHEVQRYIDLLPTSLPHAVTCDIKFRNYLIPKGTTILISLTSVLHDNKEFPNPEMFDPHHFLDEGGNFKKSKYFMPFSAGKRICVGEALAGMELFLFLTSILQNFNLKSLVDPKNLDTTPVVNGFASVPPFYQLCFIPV
CYP2C9 inhib: human CYP2C9 inhibition | P11712 | inhibition, % at 5 µM | 96,000 compounds, 20% hits | AID 777 | CYP2C9 Supersomes, luciferin-H conversion, luminescence;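 active means blocking of liver enzyme CYP2C9 beyond about 50% at 5 µM, limit read from the data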
A number is an active result; i = inactive; nt = no result shown. Most compounds without a hit are left out; they make up all but 22% or so of the library.

SMILES	CYP2C19 inh	CYP2C19 activ	Measles CPE	CYP2C9 activ	CYP2C9 inhib
CCN(CC)CCn1nc(C)nc1-c1ccccc1O	88	i	i	i	i
CCCC(=O)NC(=S)Nc1ccc(NC(=O)c2cccs2)cc1	52	i	i	i	85
COc1ccc(CCNc2ccncn2)cc1OC	94	i	i	i	67
COc1ccc(C(=O)CSc2n[nH]c(-c3ccncc3)n2)cc1[N+](=O)[O-]	nt	nt	i	nt	nt
CN(C)c1cccc(C(=O)NCC2CCCO2)c1 (centres undefined)	i	i	i	i	i
CN1/C(=C\C(=O)CN2C(=O)NC3(CCCCCC3)C2=O)C(C)(C)c2ccccc21	88.5	i	i	i	78.6
CSc1nc(Oc2ccc(Cl)cc2)c2sccc2n1	i	i	i	i	i
O=S(=O)(Nc1cccc(C(F)(F)F)c1)c1cnc[nH]1	97.7	i	i	i	100.0
CC1CCCC(NC(=O)COC(=O)COc2ccc(Cl)cc2)C1C (centres undefined)	i	i	i	i	i
COc1ccc2[nH]cc(C(=O)CN3CCN(C/C=C/c4ccccc4)CC3)c2c1	i	i	i	i	i
CC(C)(C)c1ccccc1NC(=O)c1ccco1	53.3	i	i	i	i
O=C(Nc1ccc2c(c1)oc1ccc(S(=O)(=O)N3CCCC3)cc12)C1CC1	i	i	i	i	53
O=C1c2ccccc2S(=O)(=O)N1Cc1nc2ccccc2s1	86	i	i	i	i
CC1(C)CC2CC(C)(CN2C(=O)c2cccs2)C1 (centres undefined)	73.9	i	i	i	i
CN1CC2([N+](=O)[O-])CC=C(OCCO)C([N+](=O)[O-])(C1)C2 (centres undefined)	nt	nt	i	nt	nt
COc1cc(C(c2nnnn2C(C)(C)C)N2CCN(C)CC2)cc(OC)c1OC (centres undefined)	i	i	i	i	i
CCCc1cc(C(=O)N/N=C/c2ccc(CC)s2)c2ccccc2n1	i	i	i	i	65
C=CCc1cccc2cc(C(=O)N(CC)CC)c(=O)oc12	i	i	i	2.2	i
NC(=O)c1ncc(C(F)(F)F)cc1Oc1cccc(C(F)(F)F)c1	93	i	i	i	i
O=C(c1c(F)cccc1F)N1CCC(O)(c2cccnc2)CC1	i	i	i	i	i
CCc1[nH]c(=O)c(C#N)c2c1CSC(C)(C)C2	nt	nt	i	nt	nt
COc1ccc(/C=N\NC(=O)c2cc(O)c(O)c(O)c2)cc1CN1CCN(c2ccc(F)cc2)CC1	nt	nt	i	nt	nt
O=C(CCCCCn1c(=O)[nH]c2ccsc2c1=O)N1CCN(C2CCCCC2)CC1	56	i	i	i	72
Cc1ccc(C(C(=O)NC2CCCC2)N(C(=O)Cc2cccs2)c2ccc(C)c(C)c2)o1 (centres undefined)	i	i	i	i	i
Cc1ccc(-n2[nH]c(C)c(/C=N/n3c(C)nc4ccccc4c3=O)c2=O)cc1	i	i	i	i	55.4
SMILES	CYP2C19 inh	CYP2C19 activ	Measles CPE	CYP2C9 activ	CYP2C9 inhib
CCn1c(-c2ccccc2O)n[nH]c1=S	i	i	i	i	i
COc1nc(OCCNC(=O)Nc2ccccc2)nc(N(C)C)n1	71	i	i	i	i
Clc1ccc(OCCn2ccnc2)c(Br)c1	97	i	i	i	95
Cn1c(=O)c(=O)n(C)c2cc(S(=O)(=O)N3CCc4ccccc43)ccc21	i	i	i	i	54
COc1ccc(C(=O)CSc2nc3ccccc3n2CC(=O)c2ccccc2)cc1	54	i	nt	i	76
COc1cc(NC(=O)Cc2cccs2)cc(OC)c1	80.7	i	33.9	i	i
CCOc1ccccc1N(CC(=O)NC1CCCC1)C(=O)CCC(=O)Nc1cc(C)on1	83	i	i	i	83
CCOC(=O)c1c(C)[nH]c(C)c1C(=O)CSc1ncccn1	59	i	i	i	i
COc1ccc(S(=O)(=O)N2CCCC(C(=O)NCc3ccncc3)C2)cc1 (centres undefined)	99	i	i	i	99
Cc1cc(C(=O)N/N=C/c2ccc(C)o2)c2ccccc2n1	nt	nt	i	nt	nt
Cc1ccc(CNC(=O)C(NS(=O)(=O)c2cccc3nsnc23)c2ccccc2)cc1 (centres undefined)	nt	nt	i	nt	nt
COc1ccc(OC)c(-c2cn(S(=O)(=O)c3ccccc3)nc2N)c1	i	i	i	i	i
COc1ccc(OC)c(S(=O)(=O)Nc2ccc(F)cc2)c1	52	i	i	i	i
CCOc1ccccc1Nc1nc(-c2sc(NC(=O)c3ccc([N+](=O)[O-])cc3)nc2C)cs1	i	i	i	i	i
